Laboratory results: PubChem BioAssay

Test: JC-1 mitochondrial signal, unstimulated myeloma cells – cell-based, JC-1 fluorescence, RPMI8226, 24 h, 100 nL compound, profiling panel (AID 1169); also: test concentration not given here
Conditions: JC-1 mitochondrial potential fluorescence, higher = more signal

Row | SMILES | z-score
1 | CC(C)[Si]1(C(C)C)O[C@@H](c2ccccc2)c2cc(-c3ccc(-c4ccc(Cl)c(Cl)c4)o3)nc(-c3ccccc3)c21 | -0.395
2 | OCCCC1=CC(c2cccs2)N(Cc2cc3c(cc2Br)OCO3)CC1 (stereo not given) | -0.707
3 | CCOC(=O)C[C@H]1[C@H](OC(=O)c2ccc(C(=O)c3ccccc3)cc2)[C@@H](NC(=O)c2ccc3ccccc3c2)c2cc(OCCCO)ccc2N1C(=O)Cc1ccc(OC)cc1 | -0.716
4 | C=C(CC1([C@@H](NP(=O)(c2ccccc2)c2ccccc2)[C@H]2C[C@@H]2CCCC)CC1)c1ccccc1 | -0.968
5 | COc1cc(COC(C)=O)ccc1OC(C)=O | -0.219
6 | C=C(CCCC)/C(=C/C[C@@H](OC(=O)c1ccncc1)c1ccc(OCCO)cc1)c1cc(C(=O)OC)ccc1OC | -0.728
7 | C=C(CCCC)C(=O)CC[C@@H](OC(=O)c1ccccc1-c1ccccc1C(=O)O)c1ccc(OCCO)cc1 | -0.659
8 | COCCOC(=O)N1C(=O)[C@@]2(c3cc(C#CCC(C(=O)OC)C(=O)OC)ccc31)[C@H](C(=O)Nc1nc3ccccc3s1)[C@H]1C(=O)O[C@H](c3ccccc3)[C@H](c3ccccc3)N1[C@@H]2c1ccccc1OCCO | -0.859
9 | NC(=O)N1C(=O)C2C(C1=O)C1C=C(c3ccc(CO)cc3)C2C(c2cccs2)N1Cc1cccc(OC(F)(F)F)c1 (stereo not given) | -0.85
10 | COCCOC(=O)N1C(=O)[C@@]2(c3cc(C#CCNC(N)=O)ccc31)[C@H](C(=O)N1CCN(c3ncccn3)CC1)[C@H]1C(=O)O[C@H](c3ccccc3)[C@H](c3ccccc3)N1[C@@H]2c1ccc(OCCO)cc1 | -0.863
11 | CCCc1cc2c(n1Cc1cc(F)cc(F)c1)C(C)C1CN(C(=O)c3ccccc3)C(C)(C(=O)OC)C21 (stereo not given) | -0.904
12 | CCCC[C@@H]1C[C@H]1[C@@H](NC(=O)c1ccco1)c1ccc(-c2ccccc2)cc1 | -0.0532
13 | C=CC[C@@]12N=C(c3ccc(OCCCO)cc3)O[C@@H]1c1ccccc1N(C)C2=O | -1.12
14 | COC(=O)[C@@]1(Cc2ccccc2)N=C(c2ccc(OCCCO)cc2)O[C@H]1c1ccccc1 | -1.1
15 | COc1cccc(-c2cccc(=O)o2)c1 | 0.812
16 | C=C[C@H](CO[Si](CC)(CC)CC)N(Cc1ccc(OC(C)=O)c(OC)c1)S(=O)(=O)c1ccc(Br)cc1 | -1.1
17 | NC(=O)NCC#Cc1ccc2c(c1)[C@]1(C(=O)N2)[C@H](c2ccc(O)cc2)N2[C@H](c3ccccc3)[C@H](c3ccccc3)OC(=O)[C@H]2[C@@H]1C(=O)O | 0.183
18 | COC(=O)C[C@H]1O[C@]2(C(=O)N(C)c3ccccc32)[C@@H](C)[C@@H]1[Si](C)(C)F | 0.452

Row | SMILES | z-score
19 | O=C1C2C=CC(C(O)c3cc(C(F)(F)F)cc(C(F)(F)F)c3)N(n3cnnc3)C2C(=O)N1Cc1ccccc1 (stereo not given) | 0.11
20 | Cc1nc2cc(Br)ccc2c(=O)o1 | 0.649
21 | C=C(CCCC)/C(=C/C[C@@H](OC(C)=O)c1ccc(OCCO)cc1)c1cnc2ccccc2c1 | -0.364
22 | COc1cc2c(cc1O)C(C1CC1)N(Cc1sc3ccccc3c1Cl)CC2 (stereo not given) | -0.858
23 | COc1cc2c(cc1O)C(c1cccs1)N(C)CC2 (stereo not given) | -0.0651
24 | CN1C=C(C(=O)OCCS(C)(=O)=O)C(C(=O)OCCS(C)(=O)=O)=CC(c2ccc(CO)cc2)=CC1C1CC1 (stereo not given) | 0.167
25 | Cc1ccc(N2C(=O)c3ccccc3[C@@H](C(=O)NC3CC3)[C@@H]2c2ccc(CO)cc2)nc1 | 0.755
26 | O=C1C[C@@](C(=O)NCC(F)(F)F)(c2ccc([N+](=O)[O-])cc2)[C@@H](c2ccc(CO)cc2I)N1C1CCCCC1 | -0.521
27 | Cc1ccc(S[C@]2(C(=O)NCCCN(C)C)CC(=O)N(Cc3cc(C(F)(F)F)cc(C(F)(F)F)c3)[C@@H]2c2ccc(CO)cc2)cc1 | 0.199
28 | C=C(COC)/C(=C/C[C@@H](OC(=O)c1ccncc1)c1ccc(CO)o1)c1cc(C(=O)OC)ccc1OC | -0.277
29 | C=C[C@H](OC)[C@@H](OC(=O)Nc1ccc(OC)cc1)c1ccc(O)c(F)c1 | -0.538
30 | COCCOC(=O)N1C(=O)[C@@]2(c3cc(C#CC4(O)CCCCCC4)ccc31)[C@H](c1ccccc1OCCO)N1[C@H](c3ccccc3)[C@H](c3ccccc3)OC(=O)[C@H]1[C@@H]2C(=O)N1CCN(c2ncccn2)CC1 | -0.965
31 | C=CC(=C)[C@H]1Oc2ccccc2S(=O)(=O)N2CCC[C@@H]12 | -0.295
32 | [N-]=[N+]=Nc1ccccc1[C@@H]1OC(c2ccc(OCCCO)cc2)=N[C@]1(Cc1ccccc1)C(=O)N1CCOCC1 | -1.21
33 | COCCOC(=O)N1C(=O)[C@@]2(c3cc(C#CCCO)ccc31)[C@H](C(N)=O)[C@H]1C(=O)O[C@H](c3ccccc3)[C@H](c3ccccc3)N1[C@@H]2c1ccc(O)cc1 | -0.105
34 | C=C(C(=O)CC[C@@H](OC(=O)c1cccnc1)c1ccccc1OCCO)C(C)C | -0.356
35 | C=CCNC(=O)[C@H]1[C@@H]2C(=O)O[C@@H](c3ccccc3)[C@@H](c3ccccc3)N2[C@@H](c2ccccc2OCCO)[C@]12C(=O)Nc1ccc(C#CCC(C(=O)OC)C(=O)OC)cc12 | -1.32
